PubChem BioAssay (Tox21)
Where “and” joins values, the source holds several entries; their conditions need not be identical. Equal values may be shown once. Results filed as inconclusive are left out. Calls of active or inactive are those of the source. Unless noted, calls come from the whole dose curve; as a rule, active = well fitted curve in the direction sought with a large enough effect in the repeat runs; inconclusive = weak or mixed curves; inactive = no such curve, though single readings can be large; an effect the other way counts as inactive or inconclusive.

Columns and labels:
[1] = biological target: Aryl hydrocarbon receptor (Homo sapiens) (UniProt P35869); assay: qHTS assay to identify small molecule that activate the aryl hydrocarbon receptor (AhR) signaling pathway (AID 743085); note: nearly all actives have a fitted effect of over 15% in size; note: potency is the fitted concentration of half-maximal effect;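 for activation: HG2L7.5c1 human HepG2 liver cells with stably integrated DRE-driven firefly reporter; series mostly up to about 70 µM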
Aryl hydrocarbon receptor (Homo sapiens), sequence (P35869 whole entry, looked up): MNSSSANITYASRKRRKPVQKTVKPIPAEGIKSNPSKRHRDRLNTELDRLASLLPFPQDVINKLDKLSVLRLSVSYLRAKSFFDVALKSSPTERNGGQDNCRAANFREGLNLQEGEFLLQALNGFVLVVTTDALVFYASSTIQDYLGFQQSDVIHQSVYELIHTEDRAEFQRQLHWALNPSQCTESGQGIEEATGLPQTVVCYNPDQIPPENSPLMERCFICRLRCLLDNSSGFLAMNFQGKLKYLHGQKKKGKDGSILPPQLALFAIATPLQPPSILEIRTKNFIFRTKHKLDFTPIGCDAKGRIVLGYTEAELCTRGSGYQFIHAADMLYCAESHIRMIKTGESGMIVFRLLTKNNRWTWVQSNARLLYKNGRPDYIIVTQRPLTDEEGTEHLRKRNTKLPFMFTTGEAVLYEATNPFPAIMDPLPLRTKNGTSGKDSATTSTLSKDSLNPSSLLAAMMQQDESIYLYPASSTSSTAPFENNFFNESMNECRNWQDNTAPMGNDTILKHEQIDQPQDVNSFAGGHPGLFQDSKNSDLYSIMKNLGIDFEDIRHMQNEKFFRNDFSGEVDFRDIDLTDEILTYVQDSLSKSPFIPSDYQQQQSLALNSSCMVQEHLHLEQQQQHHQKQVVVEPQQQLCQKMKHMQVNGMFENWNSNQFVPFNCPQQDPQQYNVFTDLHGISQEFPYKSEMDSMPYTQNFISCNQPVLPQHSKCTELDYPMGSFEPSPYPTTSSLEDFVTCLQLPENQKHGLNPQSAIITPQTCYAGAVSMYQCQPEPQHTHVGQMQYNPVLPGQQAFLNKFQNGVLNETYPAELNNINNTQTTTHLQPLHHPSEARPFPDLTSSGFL
Outline: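 Stably transfected human liver carcinoma cells (HG2L7.5c1; 20 DRE-firefly luciferase) were incubated 5 h, dosed, and kept 24 h at 37C. Agonism was scored from increased luciferase luminescence.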

[2] = biological target: Peroxisome proliferator-activated receptor gamma (Homo sapiens) (UniProt P37231); assay: qHTS assay to identify small molecule antagonists of the peroxisome proliferator-activated receptor gamma (PPARg) signaling pathway (AID 743191; calls by dose curve; note: nearly all actives have a fitted effect of over 30% in size; note: potency is the fitted concentration of half-maximal effect)
Peroxisome proliferator-activated receptor gamma (Homo sapiens), sequence (P37231 whole entry, looked up): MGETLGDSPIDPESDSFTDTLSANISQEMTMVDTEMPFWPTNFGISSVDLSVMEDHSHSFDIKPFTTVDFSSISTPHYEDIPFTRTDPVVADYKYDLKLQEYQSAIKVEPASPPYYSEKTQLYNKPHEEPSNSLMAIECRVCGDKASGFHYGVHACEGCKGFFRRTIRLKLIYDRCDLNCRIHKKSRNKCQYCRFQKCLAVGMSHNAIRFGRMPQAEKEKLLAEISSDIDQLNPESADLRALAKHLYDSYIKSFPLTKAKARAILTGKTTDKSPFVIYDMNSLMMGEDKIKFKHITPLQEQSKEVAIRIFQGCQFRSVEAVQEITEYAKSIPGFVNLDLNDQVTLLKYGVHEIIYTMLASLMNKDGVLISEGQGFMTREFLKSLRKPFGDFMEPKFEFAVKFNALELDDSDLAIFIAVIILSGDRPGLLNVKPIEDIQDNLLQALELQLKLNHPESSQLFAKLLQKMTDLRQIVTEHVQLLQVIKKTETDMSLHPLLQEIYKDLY
Outline: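 GeneBLAzer PPARg UAS-bla HEK293H cells carrying a UAS-driven beta-lactamase reporter were plated at 3000 cells/well, preincubated 5 h at 37C, then given compound for 17 h at 37C; LiveBLAzer B/G FRET substrate was read after 1 h at room temperature.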

[3] = qHTS assay for small molecule agonists of the antioxidant response element (ARE) signaling pathway - cell viability counter screen (AID 743203; calls by dose curve; note: nearly all actives have a fitted effect of over 55% in size; note: potency is the fitted concentration of half-maximal effect)
Outline: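 Viability counter screen: stably transfected ARE-bla HepG2 line, 16 hrs compound exposure at 37C/5% CO2, ATP-based CellTiter-Glo luminescence measured in the reporter wells.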

[4] = qHTS assay for small molecule activators of the heat shock response signaling pathway - cell viability counter screen (AID 743209); note: nearly all actives have a fitted effect of over 50% in size; note: potency is the fitted concentration of half-maximal effect
Outline: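 Viability of HSE-bla HeLa cells is measured with CellTiter-Glo in the wells already used for the reporter read. Compound exposure lasts 5 h at 37 C, and luminescence is read after 30 min at room temperature.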

[5] = qHTS assay to identify small molecule antagonists of the farnesoid-X-receptor (FXR) signaling pathway - cell viability counter screen (AID 743221; active = well fitted cell-killing curve with a large enough effect in the repeat runs, not every such curve was filed as active; note: nearly all actives have a fitted effect of over 50% in size; note: potency is the fitted concentration of half-maximal effect)
Outline: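 Here viability was scored by luminescence after CellTiter-Glo addition to wells already read for beta-lactamase. Prior treatment: compound plus CDCA (50 uM final), 16 h, 37 C, HEK 293T FXR-bla cells.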

[6] = qHTS assay to identify small molecule antagonists of the peroxisome proliferator-activated receptor gamma (PPARg) signaling pathway - cell viability counter screen (AID 743194); note: nearly all actives have a fitted effect of over 55% in size; note: potency is the fitted concentration of half-maximal effect
Outline: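 PPARg-UAS-bla HEK293H cells were plated, rested 5 h at 37 C, then treated with compounds plus rosiglitazone (50 nM final) for 17 h at 37 C; viability was then read by CellTiter-Glo luminescence after 30 min at room temperature.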

[7] = qHTS assay for small molecule agonists of the antioxidant response element (ARE) signaling pathway (AID 743202; active = well fitted activation curve with a large enough effect in the signal ratio in the repeat runs, not every such curve was filed as active; the % refers to the signal ratio; note: potency is the fitted concentration of half-maximal effect)
Outline: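 Steps: seed ARE-bla HepG2 cells (2,000/well); incubate 5 h at 37 C; add compounds by pin tool; incubate 16 h at 37 C; add FRET substrate; read fluorescence after 2 h at RT.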

[8] = biological target: Peroxisome proliferator-activated receptor delta (Homo sapiens) (UniProt Q03181); assay: qHTS assay to identify small molecule agonists of the peroxisome proliferator-activated receptor delta (PPARd) signaling pathway (AID 743212; calls by dose curve; note: potency is the fitted concentration of half-maximal effect)
Peroxisome proliferator-activated receptor delta (Homo sapiens), sequence (Q03181 whole entry, looked up): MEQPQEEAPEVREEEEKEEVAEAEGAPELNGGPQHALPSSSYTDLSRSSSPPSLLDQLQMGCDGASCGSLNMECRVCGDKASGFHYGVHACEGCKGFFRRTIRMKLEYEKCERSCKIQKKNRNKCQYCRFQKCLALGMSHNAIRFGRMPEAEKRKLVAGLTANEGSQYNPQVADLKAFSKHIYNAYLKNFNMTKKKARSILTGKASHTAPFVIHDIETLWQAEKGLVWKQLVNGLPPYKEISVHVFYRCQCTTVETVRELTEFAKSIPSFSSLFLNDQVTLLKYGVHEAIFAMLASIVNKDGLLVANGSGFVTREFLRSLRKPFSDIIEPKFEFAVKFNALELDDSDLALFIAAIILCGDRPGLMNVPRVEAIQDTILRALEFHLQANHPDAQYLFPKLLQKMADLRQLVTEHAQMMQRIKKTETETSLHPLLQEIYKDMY
Outline: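 Cells expressing a UAS-driven beta-lactamase reporter (PPARd-bla HEK293H) were given test compounds after a 5 h settle and kept at 37 C. Reporter activity was then measured as FRET fluorescence using LiveBLAzer B/G substrate.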

[9] = qHTS assay to identify small molecule antagonists of the peroxisome proliferator-activated receptor delta (PPARd) signaling pathway - cell viability counter screen (AID 743213); note: nearly all actives have a fitted effect of over 50% in size; note: potency is the fitted concentration of half-maximal effect
Outline: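 HEK293H PPARd UAS-bla cells, 5 h pre-incubation, compound + L165041 300 nM final, 17 h 37 C; B/G FRET substrate 2 h RT; then CellTiter-Glo 30 min RT, luminescence.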

[10] = qHTS assay to identify small molecule agonists of the farnesoid-X-receptor (FXR) signaling pathway - cell viability counter screen (AID 743218); note: nearly all actives have a fitted effect of over 45% in size; note: potency is the fitted concentration of half-maximal effect
Outline: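 Viability of FXR-bla HEK 293T cells is measured by ATP-based CellTiter-Glo luminescence following 16 h compound treatment at 37 C and a prior 2 h room-temperature beta-lactamase substrate step.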

[11] = biological target: Bile acid receptor (Homo sapiens) (UniProt Q96RI1); assay: qHTS assay to identify small molecule agonists of the farnesoid-X-receptor (FXR) signaling pathway (AID 743220; active = well fitted activation curve with a large enough effect in the signal ratio in the repeat runs, not every such curve was filed as active; the % refers to the signal ratio; note: potency is the fitted concentration of half-maximal effect)
Bile acid receptor (Homo sapiens), sequence (Q96RI1 whole entry, looked up): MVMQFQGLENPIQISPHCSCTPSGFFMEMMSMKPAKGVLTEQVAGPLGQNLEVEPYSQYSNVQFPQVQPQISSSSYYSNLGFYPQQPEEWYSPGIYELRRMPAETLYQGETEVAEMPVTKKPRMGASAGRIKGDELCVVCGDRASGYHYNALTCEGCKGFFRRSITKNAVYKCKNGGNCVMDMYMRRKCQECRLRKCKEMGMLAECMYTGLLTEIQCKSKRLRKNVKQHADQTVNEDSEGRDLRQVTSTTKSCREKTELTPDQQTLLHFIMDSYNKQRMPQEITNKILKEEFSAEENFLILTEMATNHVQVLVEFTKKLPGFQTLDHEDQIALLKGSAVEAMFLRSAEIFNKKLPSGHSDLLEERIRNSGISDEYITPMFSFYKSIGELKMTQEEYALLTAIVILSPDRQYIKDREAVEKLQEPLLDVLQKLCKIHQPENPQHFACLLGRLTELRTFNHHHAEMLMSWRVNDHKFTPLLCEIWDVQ
Outline: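 FXR-UAS-bla HEK 293T cells carrying a UAS-driven beta-lactamase reporter were plated for 5 h at 37C/5% CO2, then exposed to DMSO-dissolved Tox21 10K compounds for 16 h at 37C. A LiveBLAzer B/G FRET substrate was loaded for 2 h at room temperature before fluorescence reading.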

[12] = qHTS assay to identify small molecule agonists of the peroxisome proliferator-activated receptor delta (PPARd) signaling pathway - cell viability counter screen (AID 743211); note: nearly all actives have a fitted effect of over 55% in size; note: potency is the fitted concentration of half-maximal effect
Outline: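 In the same wells used for beta-lactamase reporter measurement, cytotoxicity is scored by CellTiter-Glo. HEK293H PPARd-bla cells receive compound for 17 h at 37C following a 5 h settling period.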

[13] = biological target: Peroxisome proliferator-activated receptor gamma (Homo sapiens) (UniProt P37231); assay: qHTS assay to identify small molecule agonists of the peroxisome proliferator-activated receptor gamma (PPARg) signaling pathway (AID 743094; active = well fitted activation curve with a large enough effect in the signal ratio in the repeat runs, not every such curve was filed as active; the % refers to the signal ratio)
Outline: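 Reporter activation was scored by fluorescence of cleaved LiveBLAzer B/G substrate (1 h, room temperature) in PPARg-bla HEK293H cells previously treated 17 h at 37C with DMSO-dissolved compounds.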

[14] = biological target: Vitamin D3 receptor (Homo sapiens) (UniProt P11473); assay: qHTS assay to identify small molecule agonists of the vitamin D receptor (VDR) signaling pathway (AID 743222; calls by dose curve)
Vitamin D3 receptor (Homo sapiens), sequence (P11473 whole entry, looked up): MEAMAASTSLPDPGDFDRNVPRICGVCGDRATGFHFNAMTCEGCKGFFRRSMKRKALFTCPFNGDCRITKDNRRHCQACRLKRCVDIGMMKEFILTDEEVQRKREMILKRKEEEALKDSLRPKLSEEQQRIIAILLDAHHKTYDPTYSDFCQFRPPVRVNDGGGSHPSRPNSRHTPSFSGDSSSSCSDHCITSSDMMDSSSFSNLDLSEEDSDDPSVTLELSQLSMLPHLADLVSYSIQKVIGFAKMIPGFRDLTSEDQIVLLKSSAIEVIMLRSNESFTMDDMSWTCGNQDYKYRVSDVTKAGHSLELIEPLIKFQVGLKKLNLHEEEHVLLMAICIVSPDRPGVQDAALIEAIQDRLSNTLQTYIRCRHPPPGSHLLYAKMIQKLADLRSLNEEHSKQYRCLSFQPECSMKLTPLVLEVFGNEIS
Outline: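 Fluorescence from cleaved LiveBLAzer B/G FRET substrate served as readout. VDR-bla cells had been treated 16 h at 37C with test compounds in DMSO, following a 4 h settling period, and substrate was loaded for 2 h at RT.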

[15] = qHTS assay for small molecule activators of the heat shock response signaling pathway (AID 743210; active = well fitted activation curve with a large enough effect in the signal ratio in the repeat runs, with a control signal flat, not every such curve was filed as active; the % refers to the signal ratio; note: potency is the fitted concentration of half-maximal effect;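 for activation: HeLa cells with beta-lactamase reporter driven by heat shock elements; series mostly up to about 63 µM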)
Outline: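 Activation of heat shock element-controlled beta-lactamase expression is measured in HeLa cells by LiveBLAzer FRET fluorescence, with compound exposure lasting 5 h at 37 C and substrate loading 2.5 h at room temperature.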

[16] = biological target: Peroxisome proliferator-activated receptor delta (Homo sapiens) (UniProt Q03181); assay: qHTS assay to identify small molecule antagonists of the peroxisome proliferator-activated receptor delta (PPARd) signaling pathway (AID 743215; active = well fitted inhibition curve with a large enough effect in the signal ratio in the repeat runs, not every such curve was filed as active; the % refers to the signal ratio;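 note: cells stimulated with agonist L165041 at 300 nM final during compound exposure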; note: potency is the fitted concentration of half-maximal effect)
Outline: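 Plated HEK293H PPARd-bla cells rested 5 h at 37 C and 5% CO2. Compound, then agonist L165041 at 300 nM final, was added; 17 h at 37 C followed. Substrate loading, 2 h room temperature, fluorescence measured.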

[17] = biological target: Bile acid receptor (Homo sapiens) (UniProt Q96RI1); assay: qHTS assay to identify small molecule antagonists of the farnesoid-X-receptor (FXR) signaling pathway (AID 743217; active = well fitted inhibition curve with a large enough effect in the signal ratio in the repeat runs, not every such curve was filed as active; the % refers to the signal ratio)
Outline: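 Screen of the Tox21 10K library in quantitative HTS format using FXR-UAS-bla HEK 293T reporter cells. Agonist chenodeoxycholic acid, 50 uM final, added with compounds; 16 h incubation at 37 °C; beta-lactamase FRET fluorescence measured.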

[18] = qHTS assay to identify aromatase inhibitors - cell viability counter screen (AID 743084);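 note: cells stimulated with testosterone during compound exposure; potency is the fitted concentration of half-maximal effect; nearly all actives have a fitted effect of over 55% in size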
[19] = qHTS assay to identify small molecule that activate the aryl hydrocarbon receptor (AhR) signaling pathway - cell viability counter screen (AID 743086); note: nearly all actives have a fitted effect of over 45% in size; note: potency is the fitted concentration of half-maximal effect
Outline: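 HepG2-AhR-luc (HG2L7.5c1) cells, 4000/well, were preincubated 5 h at 37C, exposed to compound in qHTS format for 24 hr at 37C, then given CellTiter-Fluor for 30 min; viability was read as fluorescence in the reporter wells.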

[20] = biological target: Vitamin D3 receptor (Homo sapiens) (UniProt P11473); assay: qHTS assay to identify small molecule antagonists of the vitamin D receptor (VDR) signaling pathway (AID 743223; active = well fitted inhibition curve with a large enough effect in the signal ratio in the repeat runs, not every such curve was filed as active; the % refers to the signal ratio)
Outline: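 Inhibition of agonist-driven VDR signalling is scored in VDR-bla cells: 3 nM final 1alpha,25-dihydroxyvitamin D3 plus compound, 16 h at 37C, then beta-lactamase detection by FRET substrate fluorescence after 2 h.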

Measured: Potency

OCc1c[nH]c2ccccc12
active: [1] 5.14 µM | [2] 12.3 µM
inactive: [3] | [4] | [5]

Nc1c2ccccc2nc2ccccc12
inactive: [6] | [9] | [10] | [5]
active: [1] 11.9 µM and 13.5 µM | [7] 4.22 µM | [3] 24 µM | [8] 26.6 µM | [11] 9.44 µM

CCOc1nc2cccc(C(=O)OC(C)OC(=O)OC3CCCCC3)c2n1Cc1ccc(-c2ccccc2-c2nn[nH]n2)cc1 (configuration not stated)
inactive: [1] | [11]
active: [6] 9.76 µM | [3] 30.6 µM | [4] 13.8 µM | [12] 17.4 µM | [9] 17.4 µM | [10] 15.5 µM

O=C(Nc1cccc([N+](=O)[O-])c1)c1cc2ccccc2cc1O
inactive: [13] | [3] | [4] | [8] | [10] | [14]
active: [1] 2.43 µM | [6] 0.195 µM | [7] 1.72 µM

COc1ccc(CN2CCN(C(c3ccc(F)cc3)c3ccc(F)cc3)CC2)c(OC)c1OC
active: [2] 26.6 µM | [6] 26.6 µM | [12] 29.8 µM | [9] 23.7 µM | [10] 21.1 µM | [5] 29.8 µM
inactive: [1] | [3] | [4] | [15] | [14]

CC1(C)CCC(C)(C)c2cc(C(=O)Nc3ccc(C(=O)O)cc3)ccc21
active: [11] 43.6 µM
not listed: [4] | [9] | [13] | [14] | [15] | [18] | [19] | [20]
inactive: all other assays above

C=C(C)C(=O)OCC(O)COc1ccc(C(C)(C)c2ccc(OCC(O)COC(=O)C(=C)C)cc2)cc1 (configuration not stated)
inactive: [19] | [3] | [8] | [11] | [14]
active: [18] 61.1 µM | [9] 13.8 µM | [16] 27.5 µM

CCCN(CCC)c1c([N+](=O)[O-])cc(C(F)(F)F)c(N)c1[N+](=O)[O-]
active: [18] 54.3 µM | [6] 19.4 µM | [3] 60.9 µM | [4] 34.6 µM | [12] 19.4 µM | [9] 30.8 µM | [10] 38.8 µM

C[n+]1ccn(Cc2ccccc2)c1
not listed: [2] | [7] | [8] | [16] | [18]
inactive: all other assays above

Nc1ccc2cc(S(=O)(=O)O)cc(O)c2c1N=Nc1ccccc1C(F)(F)F
active: [18] 17.2 µM
not listed: [1] | [19]
inactive: all other assays above

CSc1ccc2c(c1)C(N1CCN(C)CC1)Cc1ccccc1S2 (configuration not stated)
inactive: [1] | [4] | [15] | [17] | [11]
active: [19] 29.8 µM | [6] 18.8 µM | [12] 29.8 µM | [9] 16.8 µM | [10] 26.6 µM

C/C=C1/C(=O)C[C@H]2[C@@H]3CCC4=CC(=O)CC[C@]4(C)[C@H]3CC[C@]12C
active: [15] 28.5 µM
inactive: [1] | [19] | [6] | [3] | [4] | [9] | [10] | [5]

CCCCCCCCNC(C)C(O)c1ccc(SC(C)C)cc1 (configuration not stated)
inactive: [13]
